Where “and” joins values, the source holds several entries; their conditions need not be identical. Equal entries are not always repeated. Structures can show the parent of a compound that is named as a salt.
Assays:
Experiment in all cases: cell viability relative to vehicle control; higher = less cytotoxic
Conditions in all cases: 10 µM
[1] = test system: K562
In short: (§1)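 CRISPR-edited mutant clones and isogenic wild-type clones from four leukaemia lines were screened against Selleck bioactive, kinase and epigenetic probe libraries, with identity-inconsistent compounds excluded. Each compound was acoustically dispensed at a single 10 µM dose into 384-well plates holding 2000 cells in 50 µL medium per well. After 48 h the supernatant was removed and CellTiter-Glo luminescence was read. Viability was expressed as percent of the on-plate vehicle control and analysed in Genedata Screener.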

[2] = test system: MARIMO
In short: as §1

[3] = test system: MOLM14
In short: as §1

[4] = test system: OCI-AML2
In short: as §1

SMILES	cell viability ([1]; SRSF2 genotype: SRSF2 P95H/wt)	cell viability ([1]; SRSF2 genotype: SRSF2 wt/wt)	cell viability ([2]; SRSF2 genotype: SRSF2 P95H/wt)	cell viability ([2]; SRSF2 genotype: SRSF2 wt/wt)	cell viability ([3]; SRSF2 genotype: SRSF2 P95H/wt)	cell viability ([3]; SRSF2 genotype: SRSF2 wt/wt)	cell viability ([4]; SRSF2 genotype: P95H/wt)	cell viability ([4]; SRSF2 genotype: wt/wt)
CC1CCCCCCCCCCCCC(=O)C1 (stereo unspecified) [Muscone]	91.4% and 89.5%	87.4%	87.1%	97.1%	90.6%	89.2%	82%	90.7%
CC(C)=CCCC(C)(O)C1CCC2(C)C1C(O)CC1C3(C)CCC(O)C(C)(C)C3CCC12C [(20S)-Protopanaxadiol]	98% and 105%	107%	96.7%	109%	102%	102%	115%	93.5%
C=C1CCC[C@]2(C)C[C@@H]3OC(=O)C(C)=C3C[C@@H]12 [Atractylenolide II]	107% and 105%	99.7%	96.8%	102%	101%	106%	103%	106%
NC(=O)N/N=C/c1ccc([N+](=O)[O-])o1 [Nitrofurazone (Nitrofural)]	98.5% and 94.8%	96.7%	104%	100%	96.8%	99.5%	102%	103%
O=C(NO)c1cccc(C(=O)NCCc2ccccc2)c1	91% and 97.1%	101%	91.9%	86.8%	89.6%	94.3%	90.7%	93.3%
O=c1cc(-c2ccc(O)cc2)oc2cccc(O)c12 [4',5-Dihydroxyflavone]	89.4% and 86%	89.7%	84.4%	84.6%	64.3%	72.5%	66.4%	69.4%
NC(=O)C1CCCc2c1[nH]c1ccc(Cl)cc21 (stereo unspecified)	97% and 96%	105%	89%	102%	96%	99.6%	91.2%	92.2%
C=C1C(=O)[C@]23[C@H](O)[C@H]1CC[C@H]2[C@@]12CO[C@]3(O)[C@@H](O)[C@@H]1C(C)(C)CC[C@@H]2O [Oridonin (Isodonol)]	26.2% and 29.8%	24.2%	37.5%	30.1%	9.97%	3.32%	17.9%	13.2%
CO/N=C(\C(=O)N[C@@H]1C(=O)N2C(C(=O)[O-])=C(C[n+]3cccc4c3CCCC4)CS[C@H]12)c1csc(N)n1 [Cefquinome sulfate]	103% and 99.9%	91%	87.5%	100%	86.3%	95.5%	93.9%	91.6%
CCCC(=O)Nc1ccc(OCC(O)CNC(C)C)c(C(C)=O)c1 (stereo unspecified) [Acebutolol HCl]	96.2% and 86.2%	86.2%	97.3%	95.1%	92.4%	93.3%	94.9%	91.7%
COCCOC(=O)C1=C(C)NC(C)=C(C(=O)OC/C=C/c2ccccc2)C1c1cccc([N+](=O)[O-])c1 (stereo unspecified) [Cilnidipine]	87.1% and 86.8%	81.2%	88.1%	98.1%	78.8%	81.6%	78.9%	74.5%
O=c1ccn([C@@H]2O[C@H](CO)[C@@H](O)[C@H]2O)c(=O)[nH]1 [Uridine]	105% and 90%	94.1%	81.2%	92.2%	82.8%	90%	78.3%	92.8%
COC(=O)Nc1ccc(-c2nc(N3CCOCC3)c3cnn(C4CCN(C(=O)OC)CC4)c3n2)cc1	43.8% and 55.5%	48.8%	53.5%	52%	40.9%	34.3%	33.9%	32.9%
C=CC(=O)N1CCN(CCCn2c(=O)c(-c3c(Cl)c(OC)cc(OC)c3Cl)cc3cnc(NC)nc32)CC1	85.1% and 88.1%	86.8%	63.3%	72.7%	85.3%	88.1%	65.2%	69.4%
C[C@@H](OC[C@@]1(c2ccccc2)CC[C@]2(CCC(=O)N2)CN1)c1cc(C(F)(F)F)cc(C(F)(F)F)c1 [Rolapitant]	54% and 72.1%	68.8%	52.3%	48.8%	54.5%	44.5%	45.2%	39.1%
COc1ccc(-c2cc(=O)c3c(O)cc(OC4OC(CO)C(O)C(O)C4OC4OC(C)C(O)C(O)C4O)cc3o2)cc1O (stereo unspecified) [Neodiosmin]	93.3% and 85.3%	90.1%	94.6%	97%	97.6%	100%	89.8%	94.4%
CC(C)(C)NS(=O)(=O)c1cncc(-c2cc(F)c3nc(N)nn3c2)c1	100% and 102%	101%	93.8%	93.9%	92.5%	103%	81.1%	80.8%
C[C@@H]1O[C@@H](O[C@@H]2[C@@H](O)[C@H](OCCc3ccc(O)c(O)c3)O[C@H](COC(=O)/C=C/c3ccc(O)c(O)c3)[C@H]2O)[C@H](O)[C@H](O)[C@H]1O [Isoacteoside]	101% and 104%	91.6%	99%	103%	94.9%	101%	100%	106%
CC(C)=CCCC(C)(O)C1CCC2(C)C1C(O)CC1C3(C)CCC(O)C(C)(C)C3C(OC3OC(CO)C(O)C(O)C3OC3OC(C)C(O)C(O)C3O)CC12C [(20S)Ginsenoside Rg2]	102% and 108%	98.7%	108%	108%	104%	104%	101%	115%

SMILES	cell viability ([1]; SRSF2 genotype: SRSF2 P95H/wt)	cell viability ([1]; SRSF2 genotype: SRSF2 wt/wt)	cell viability ([2]; SRSF2 genotype: SRSF2 P95H/wt)	cell viability ([2]; SRSF2 genotype: SRSF2 wt/wt)	cell viability ([3]; SRSF2 genotype: SRSF2 P95H/wt)	cell viability ([3]; SRSF2 genotype: SRSF2 wt/wt)	cell viability ([4]; SRSF2 genotype: P95H/wt)	cell viability ([4]; SRSF2 genotype: wt/wt)
CC(=O)Oc1cc2c(s1)CCN(C(C(=O)C1CC1)c1ccccc1F)C2 (stereo unspecified) [Prasugrel (Effient)]	26.1% and 36.8%	32.7%	9.74%	14.8%	23.1%	6.67%	20.9%	23.1%
O=C(O)/C=C/c1ccc(O)cc1 [p-Coumaric Acid]	101% and 108%	110%	108%	110%	107%	107%	109%	103%
Cn1c2ccccc2c2c3c(c4c5ccccc5n(CCC#N)c4c21)CNC3=O	104% and 99.7%	97.7%	85.5%	93.9%	42.6%	36.8%	62.8%	65.6%
CC(C)(C)NCC(O)c1ccc(O)c(CO)c1 (stereo unspecified) [Salbutamol]	104% and 102%	110%	108%	107%	99.4%	106%	101%	97.1%
COc1c/c(=C2\C=c3ccccc3=N2)[nH]/c1=C\c1[nH]c(C)cc1C [Obatoclax mesylate (GX15-070)]	2.96% and 5.97%	9.27%	23.4%	23.6%	6.74%	7.58%	2.7%	13.3%
CCCc1nc(C)c2c(=O)[nH]c(-c3cc(S(=O)(=O)N4CCN(CC)CC4)ccc3OCC)nn12 [Vardenafil Hydrochloride Trihydrate (Vivanza]	99.1% and 107%	97.1%	110%	108%	105%	106%	135%	115%
Clc1ccccc1C(c1ccccc1)(c1ccccc1)n1ccnc1 [Clotrimazole (Canesten)]	92.1% and 91.2%	75.9%	81.5%	87.3%	89.4%	84.6%	77.4%	90%
CC(C)c1nc(CN(C)C(=O)N[C@@H](CCN2CCOCC2)C(=O)N[C@H](CC[C@H](Cc2ccccc2)NC(=O)OCc2cncs2)Cc2ccccc2)cs1 [Cobicistat (GS-9350)]	88.4% and 101%	95.7%	94.7%	104%	94.3%	98.3%	95%	83.8%
C[C@@H](CC[C@@]1(O)O[C@H]2C[C@H]3[C@@H]4CC[C@@H]5C[C@@H](O[C@@H]6O[C@H](CO)[C@H](O)[C@H](O)[C@H]6O[C@@H]6O[C@H](CO)[C@@H](O)[C@H](O)[C@H]6O)CC[C@]5(C)[C@H]4CC[C@]3(C)[C@H]2[C@@H]1C)CO[C@@H]1O[C@H](CO)[C@@H](O)[C@H](O)[C@H]1O [Timosaponin BII]	93.3% and 90.7%	89.5%	102%	107%	96%	93.5%	49.8%	73.6%
CNC(=O)c1cc(COc2nnc(Nc3ccc(Cl)cc3)c3ccoc23)ccn1 [Telatinib (BAY 57-9352)]	94.6% and 90.8%	98.7%	106%	106%	108%	97.3%	90.6%	99.5%
CS(=O)(=O)c1cccc(C[C@H](NC(=O)c2c(Cl)cc3c(c2Cl)CCN(C(=O)c2ccc4ccoc4c2)C3)C(=O)O)c1 [Lifitegrast]	96.8% and 97%	90.3%	90.5%	102%	93.7%	96.6%	92.2%	94.9%
CNCCCC12CCC(c3ccccc31)c1ccccc12 [Maprotiline hydrochloride]	76.7% and 74.8%	71.2%	65.2%	71.2%	64.4%	83.2%	51.1%	56.8%
CC1=C(C(=O)Nc2ccc3[nH]ncc3c2)C(c2ccc(F)cc2)NC(=O)N1 (stereo unspecified)	101% and 97.9%	110%	102%	99.9%	38.5%	91.7%	33.7%	51.5%
Cc1ccc(C(=O)Cn2c3c(sc2=N)CCCC3)cc1	88.9% and 94.2%	91.3%	81.4%	93.8%	84%	96.9%	83.9%	92.3%
O=C(O)c1cccnc1Nc1cccc(C(F)(F)F)c1 [Niflumic acid]	97.2% and 100%	94.6%	94.1%	97.8%	93.8%	98.5%	101%	104%
Cc1ccc(C(=O)Nc2cccc(C(F)(F)F)c2)cc1Nc1nc(-c2cccnc2)nc2c1cnn2C	65.9% and 77.9%	64.2%	46.1%	60.5%	91%	110%	87%	82.7%
O=C1NC(=O)C(=Cc2ccc(-c3ccc(F)cc3)o2)S1 (stereo in doubt)	102% and 101%	97.1%	93.1%	92.5%	113%	108%	94.6%	95.8%
CN(C)C(=O)CCSC(SCCC(=O)O)c1cccc(/C=C/c2ccc3ccc(Cl)cc3n2)c1 (stereo unspecified)	102% and 103%	98.5%	110%	111%	108%	107%	101%	103%

From the supplement of paper PMC10981050
